In PubChem BioAssay (NCI):
Compounds without any hit were thinned out: in the full panel of roughly 83,000, 20% have a hit.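 Testing used 96-well plates and a 48-hour single-concentration exposure. Example: -40 means 40% of the starting cells died.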 Calls of active or inactive are those of the source. The calls were made as follows: active = growth percent below 10; inactive = the rest.

Tested on: NCI/ADR-RES ovarian
Assay: NCI-60 one-dose screen, 48 h (100 = growth as untreated, 0 = no growth, -100 = all killed)
Conditions: 10 µM unless noted

Question: `COc1ccc(OC)c(/C=C/[C@H]2O[C@@H](C)[C@H](O)[C@@H]2O)c1` was tested. Which growth did it give?
Answer: Its growth is 108% (inactive).

Question: Which growth does the source give for `Cn1ncc2c(Nc3ccccc3Cl)nc(Cl)nc21` here?
Answer: The growth was 100% (inactive).

Question: How did the growth turn out when `CCN(CCNc1cc(OC)cc2cccnc12)CCc1ccccc1` was run?
Answer: The growth was 81.1% (inactive).

Question: `CCCC/C(=N\N=C(N)N)c1ccc(F)cc1` was tested. Which growth did it give?
Answer: Its growth is 7.48% (active).

Question: For `O=S(=O)(c1ccc(N/N=C\c2ccccc2)cc1)c1ccc(N/N=C/c2ccccc2)cc1`, which growth is on record?
Answer: The growth was 53.1% (inactive).

Question: Which growth does the source give for `CCOC(=O)C1=C(C)NC(C)=C(C(=O)OCC)C1c1cc(Br)c(O)c(OC)c1` here?
Answer: The growth was -14.5% (active).

Question: How did the growth turn out when `CS(=O)(=O)OCCN(CCOS(C)(=O)=O)c1ccc(/C=N/Nc2ccc([N+](=O)[O-])cc2[N+](=O)[O-])cc1` was run?
Answer: The growth was 73% (inactive).

Question: How did the growth turn out when `COc1nccnn1` was run?
Answer: Its growth is 101% (inactive).

Question: How did the growth turn out when `COC(=O)C1NC(=S)N(c2ccc(Cl)cc2)C1/C=C/c1ccccc1` (configuration not stated) was run?
Answer: Its growth is 90% (inactive).

Question: How did the growth turn out when `COc1cc(CCNc2nc3cc(N)cc(N)c3nc2-c2ccccc2)cc(OC)c1` was run?
Answer: Its growth is 39.1% (inactive).

Question: With `O=C(O)/C=C\C(=O)N1C/C(=C\c2ccccc2Cl)C(=O)/C(=C/c2ccccc2Cl)C1` as the compound, how does the growth read?
Answer: Its growth is 4.6% (active).

Question: How did the growth turn out when `O=C1/C(=C/c2ccc(O)cc2)COc2ccc(-c3ccccc3)cc21` was run?
Answer: The growth was 78.2% (inactive).

Question: For `Cc1[nH]n(-c2cccc(Cl)c2)c(=O)c1/C=C1\C=Nc2ccc(Br)cc21`, which growth is on record?
Answer: The growth was 16.3% (inactive).

Question: How did the growth turn out when `CO[C@@H]1[C@H](N(C)C(=O)c2ccccc2)C[C@@H]2O[C@]1(C)n1c3ccccc3c3c4c(c5c6ccccc6n2c5c31)C(=O)NC4=O` was run?
Answer: Its growth is 42.9% (inactive).

Question: Which growth does the source give for `Cc1cc2cc3cc(C)c(N)cc3[n+](C)c2cc1N` here?
Answer: The growth was 48.5% (inactive).

Question: How did the growth turn out when `CNC(=O)Nc1ccc(-c2nc(N3CCOCC3)nc3c2cnn3C2CCOCC2)cc1` was run?
Answer: The growth was 4.44% (active).

Question: Which growth does the source give for `COc1ccc(/C=N/NC(=O)c2cccc3cc[nH]c23)cc1O` here?
Answer: Its growth is -7.64% (active).

Question: How did the growth turn out when `NC(=S)N/N=C(/c1ccccc1)c1ccccc1N` was run?
Answer: Its growth is 74.2% (inactive).

Question: For `CCCOc1nc(SCCC)nc2c1cnn2-c1ccccc1`, which growth is on record?
Answer: The growth was 96% (inactive).

Question: `COc1ccc(-c2cnnc3c(-c4cccc(C(F)(F)F)c4)cnn23)cc1` was tested. Which growth did it give?
Answer: Its growth is 60.5% (inactive).

Question: `COc1ccc(C2CC(n3nnnc3-c3ccccc3)=NN2)cc1` (configuration not stated) was tested. Which growth did it give?
Answer: Its growth is 49.9% (inactive).

Question: `O=C1Nc2ccccc2/C1=C\c1cccc(/C=C2/C(=O)Nc3ccccc32)n1` was tested. Which growth did it give?
Answer: The growth was 16.1% (inactive).
